Test results: PubChem BioAssay (NCATS)
Records with an inconclusive call do not appear. Active and inactive are the calls of the source. Unless noted, the call rests on the fitted dose curve; in most records, active means well fitted curve in either direction with a large enough effect (not every such curve was filed as active); inconclusive means small, poorly fitted or top-dose-only effect, or another doubt; inactive means flat fitted curve, though single readings scatter.

How the values were obtained:
[1] = biological target: Lysosomal acid glucosylceramidase (Homo sapiens) (UniProt P04062); test: Glucocerebrosidase-p2 (AID 348; in the data active means potency below about 10 µM; further: potency means the concentration at half of the fitted maximal effect); details: purified GBA, blue fluorogenic substrate, 40 min
In short: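 Normal human glucocerebrosidase (0.2 nM) with blue fluorogenic substrate (80 uM final) in citrate/phosphate pH 5.9 with 10mM sodium taurocholate, 0.01% tween-20; 40 min RT, NaOH/glycine stop; fluorescence Ex 365/Em 440; AC50 from a titration from 0.6 nM upwards.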

[2] = AP1 Signaling Pathway (AID 357); details: ME-180 AP-1-bla reporter, EGF-induced, beta-lactamase ratio, 5 h; at 7.69 µM (top of the series) unless noted; further: on the % scale 0 is the no-effect control and ±100 the full control effect
In short: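 ME-180 cells with beta-lactamase reporter under AP-1 response element, stimulated with EC50 EGF; compounds tested in titration series, 5 h at 37 °C. CCF4 substrate added 2.5 h at room temperature; 460/530 nm emission ratio gave %activity and AC50.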

[3] = biological target: Cytochrome P450 1A2 (Homo sapiens) (UniProt P05177); test: p450-cyp1a2 (AID 410; calls by dose curve; further: potency means the concentration at half of the fitted maximal effect;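 on activity change, negative = inhibition: -100% = full effect of reference inhibitor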); details: recombinant CYP1A2, luciferin-ME demethylation, luminescence; series mostly up to 57 µM
In short: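 O-Demethylation of luciferin 6' methyl ether by human CYP1A2 is monitored as luciferase luminescence. Substrate sits at Km (100uM); enzyme is 20nM. Values are scaled to 57 uM furafylline as maximal inhibition.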

[4] = NFAT Signaling Pathway (AID 444); details: Jurkat NFAT-bla M1, carbachol, beta-lactamase ratio, 5 h; at 7.69 µM (top of the series) unless noted;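 further: carbachol stimulus at about its EC50 of 1 µM final; on the % scale 0 is the no-effect control and ±100 the full control effect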
In short: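 Jurkat cells carrying an NFAT-driven β-lactamase reporter and co-transfected muscarinic M1 receptor were treated with compound plus carbachol (1 uM final, an EC50 level) for 5 h at 37 °C. CCF4 loading followed for 1 h at RT; 460/530 nm ratio gave %activity.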

[5] = Stat Signaling Pathway (AID 446); details: ME-180 (cervical carcinoma) SIE beta-lactamase reporter, IL-6 stimulated, 5 h; at 7.69 µM (top of the series) unless noted;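 further: ME-180 cervical cancer cells given 40 pM IL-6 alongside compound; SIE-controlled beta-lactamase reporter measured as 460/530 nm FRET emission ratio; on the % scale 0 is the no-effect control and ±100 the full control effect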
In short: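 FRET read-out (405 nm excitation, 460/530 nm emission) of a beta-lactamase reporter under a STAT-inducible element in ME-180 cervical carcinoma cells. Cells with compound receive 40 pM IL-6 for 5 h. Values are normalised to AC90 stimulation and AC90 JAK-inhibitor controls.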

[6] = biological target: Glucocorticoid receptor (Homo sapiens) (UniProt P04150); test: GR-EFC Redistribution (AID 451; calls by dose curve; further: potency means the concentration at half of the fitted maximal effect); details: CHO-K1 GR-EFC translocation, beta-gal luminescence, 2 h
In short: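 CHO-K1 cells stably expressing nuclear-localized β-gal enzyme acceptor and GR fused C-terminally to the enzyme donor fragment; ligand-driven nuclear translocation restores β-gal by complementation. Compounds titrated up to 46 uM final, 2 h at 37 °C; luminescence read.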

[7] = biological target: Mitogen-activated protein kinase 10 (Mus musculus) (UniProt Q61831); test: JNK3 AlphaScreen Assay (AID 530); details: JNK3 lysate, c-Jun phosphorylation; series mostly up to 57.1 µM;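 further: kinase came from lysate of stimulated human HepG2 cells; signal reports phosphorylation of biotinylated GST-cJun 1-79 at Ser73 with 10 µM ATP; on the % scale 0 is the no-effect control and ±100 the full control effect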
In short: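 Phosphorylation of biotinylated GST-cJun(1-79) at Ser73 is measured by AlphaScreen proximity luminescence. Enzyme is JNK3 in HepG2 lysates activated with interleukin-1beta and tumor necrosis factor alpha; ATP is 10 uM final.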

[8] = biological target: Cytochrome P450 3A4 (Homo sapiens) (UniProt P08684); test: qHTS Assay for Inhibitors and Substrates of Cytochrome P450 3A4 (AID 884; active means well fitted curve in the direction sought with a large enough effect; an effect the other way counts as inactive or inconclusive; further: nearly all actives have a fitted effect of over 50% in size; further: potency means the concentration at half of the fitted maximal effect); details: recombinant CYP3A4, Luciferin-PPXE luminescence; series mostly up to 57.1 µM
In short: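 Luminescent readout of luciferin produced by CYP3A4 (20 nM) dealkylation of Luciferin-PPXE, 25 uM (its KM). NADPH-driven reaction ran 60 min at RT after 10 min compound preincubation; data scaled to 57 uM ketoconazole as 100% inhibition.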

[9] = biological target: Cytochrome P450 3A4 (Homo sapiens) (UniProt P08684); test: qHTS Assay for Activators of Cytochrome P450 3A4 (AID 885; active means well fitted curve in the direction sought with a large enough effect; an effect the other way counts as inactive or inconclusive; further: nearly all actives have a fitted effect of over 65% in size; further: potency means the concentration at half of the fitted maximal effect); details: recombinant CYP3A4, Luciferin-PPXE luminescence, 60 min; series mostly up to 57.1 µM
In short: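 Luminescent readout of luciferin formed from 25 uM Luciferin-PPXE (KM level) by 20 nM CYP3A4 in 200 mM KPO4, with 60 min NADPH-driven reaction at room temperature after 10 min compound exposure. Ketoconazole (57 uM) defined 100% inhibition.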

[10] = qHTS Assay for Lipid Storage Modulators (AID 1519; calls by dose curve); details: Drosophila S3 cells, BODIPY lipid droplet/cell ratio, laser cytometry, cells loaded with oleic acid; for activity change, negative = inhibition: at 57.5 µM (top of the series)
In short: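 Cells seeded at 5,000 per well were treated with compounds over a concentration series and loaded with oleic acid (400 uM, as added). Lipid droplet fluorescence (488 nm excitation, 500-530 nm channel) was read by laser-scanning cytometry and normalized to 20 uM Triacsin C.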

[11] = biological target: 3',5'-cyclic-AMP phosphodiesterase 4B (Homo sapiens) (UniProt Q07343); test: qHTS Assay for Inhibitors of PDE-IV (AID 607; active means well fitted activation curve with a large enough effect in the main read-out, with a control signal flat, not every such curve was filed as active; further: % of control where 0% means no effect); details: HEK293 ACTOne CNG channel cells, membrane potential fluorescence; series mostly up to 22.9 µM
In short: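 Cell-based read-out of cAMP via a modified cyclic nucleotide-gated channel and membrane potential dye (535/590 nm) in HEK293 cells expressing PDE4 endogenously. Compounds tested up to 22.9 uM final; 100 uM RO 20-1724 reference.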

[12] = biological target: Cytochrome P450 2D6 (Homo sapiens) (UniProt P10635); test: qHTS Assay for Inhibitors and Substrates of Cytochrome P450 2D6 (AID 891; active means well fitted curve in the direction sought with a large enough effect; an effect the other way counts as inactive or inconclusive; further: potency means the concentration at half of the fitted maximal effect; nearly all actives have a fitted effect of over 60% in size); details: recombinant CYP2D6, luciferin-ME EGE luminescence; series mostly up to 57.1 µM
In short: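 Luminescent read-out of luciferin formed by 5 nM human CYP2D6 demethylating 30 uM Luciferin-ME EGE (Km level) over 60 min at room temperature after NADPH regeneration addition. Data normalized to full inhibition by 1.43 uM quinidine.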

[13] = biological target: Glucocorticoid receptor (Homo sapiens) (UniProt P04150); test: GR-GFP Redistribution (AID 450;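 active means compounds whose dose series gives a full or clear partial fitted curve of increased nuclear translocation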; further: potency means the concentration at half of the fitted maximal effect); details: U2OS GR-GFP nuclear translocation, laser cytometry, 2 h
[14] = Confirmation and Secondary Assay for Modulators of Hemoglobin Beta Chain Splicing at IVS2 654 locus (AID 910; active means well fitted curve in the direction sought with a large enough effect; an effect the other way counts as inactive or inconclusive;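 further: per-well total GFP intensity by laser scanning cytometry after 2-day treatment; % of control where 0% means no effect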); details: HeLa EGFP-654 splicing reporter, GFP fluorescence, 48 h; series mostly up to 38.3 µM
In short: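 HeLa cells stably carrying EGFP interrupted by mutant beta-globin IVS2-654 intron (CMV-driven) were treated with compound for 2 days at 37C; corrected splicing was scored as total peak GFP intensity per well (488 nm excitation, 500-520 nm emission).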

[15] = Confirmation and Secondary Assay for Modulators of Hemoglobin Beta Chain Splicing at IVS2 705 locus (AID 930; active means well fitted curve in the direction sought with a large enough effect; an effect the other way counts as inactive or inconclusive;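 further: HeLa cells stably expressing the EGFP-705 splicing reporter; GFP fluorescence per well restored by corrected splicing of the IVS2-705 intron in EGFP; % of control where 0% means no effect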); details: HeLa EGFP-705 splicing reporter, GFP fluorescence, 48 h; series mostly up to 38.3 µM
In short: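 First, HeLa EGFP-705 cells are seeded at 500/well in Optimem with 2% FCS and left overnight. Next, compound or DMSO is added for 2 days. Finally wells are laser-scanned and total peak GFP intensity scored.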

[16] = biological target: Ubiquitin carboxyl-terminal hydrolase 1 (Homo sapiens) (UniProt O94782); test: Inhibitors of USP1/UAF1: Pilot qHTS (AID 504865; active means well fitted curve in the direction sought with a large enough effect; an effect the other way counts as inactive or inconclusive;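 further: rhodamine fluorescence freed from ubiquitin-rhodamine substrate followed over time; top concentration of the series differs between compounds; on the % scale 0 is the no-effect control and ±100 the full control effect; nearly all actives have a fitted effect of over 35% in size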); details: purified USP1/UAF1, Ub-rhodamine cleavage fluorescence; series mostly up to 54.9 µM
In short: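 Enzyme-free wells gave the negative control, while test wells held 1nM USP1/UAF1 preincubated with compound for 15 min at room temperature. Ub-Rho at 150nM final started the reaction, and fluorescence at 480/540 nm was recorded kinetically.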

[17] = measured here: cell count channel max response
[18] = measured here: lipid channel max response

Cytochrome P450 3A4 (Homo sapiens), sequence (P08684 whole entry, looked up): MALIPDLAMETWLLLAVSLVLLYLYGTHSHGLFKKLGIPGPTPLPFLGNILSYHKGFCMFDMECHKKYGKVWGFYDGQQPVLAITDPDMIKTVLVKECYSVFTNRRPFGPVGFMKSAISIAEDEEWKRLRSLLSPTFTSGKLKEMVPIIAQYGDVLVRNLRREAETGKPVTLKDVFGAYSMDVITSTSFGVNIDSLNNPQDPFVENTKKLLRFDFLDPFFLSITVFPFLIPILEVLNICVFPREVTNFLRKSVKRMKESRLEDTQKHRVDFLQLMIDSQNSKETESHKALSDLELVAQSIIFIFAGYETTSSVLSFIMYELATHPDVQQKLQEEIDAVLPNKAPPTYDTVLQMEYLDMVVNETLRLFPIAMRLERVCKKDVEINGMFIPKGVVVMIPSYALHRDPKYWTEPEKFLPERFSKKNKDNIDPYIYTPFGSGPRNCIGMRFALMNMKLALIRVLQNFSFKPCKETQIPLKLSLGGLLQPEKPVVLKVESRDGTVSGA
Cytochrome P450 1A2 (Homo sapiens), sequence (P05177 whole entry, looked up): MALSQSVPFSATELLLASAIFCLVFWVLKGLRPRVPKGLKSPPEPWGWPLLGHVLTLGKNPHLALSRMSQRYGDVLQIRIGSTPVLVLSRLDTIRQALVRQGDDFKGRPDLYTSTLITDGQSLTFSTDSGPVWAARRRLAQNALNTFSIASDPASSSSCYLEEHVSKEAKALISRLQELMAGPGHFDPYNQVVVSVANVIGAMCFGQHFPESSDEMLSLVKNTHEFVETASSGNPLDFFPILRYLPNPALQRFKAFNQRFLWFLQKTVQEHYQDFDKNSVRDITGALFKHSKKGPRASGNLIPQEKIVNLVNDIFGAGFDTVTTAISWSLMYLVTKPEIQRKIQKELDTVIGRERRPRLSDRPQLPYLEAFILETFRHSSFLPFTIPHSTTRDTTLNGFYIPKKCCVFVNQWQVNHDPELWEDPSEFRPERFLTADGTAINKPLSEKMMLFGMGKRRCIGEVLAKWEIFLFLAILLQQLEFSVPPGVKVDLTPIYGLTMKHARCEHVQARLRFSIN
Cytochrome P450 2D6 (Homo sapiens), sequence (P10635 whole entry, looked up): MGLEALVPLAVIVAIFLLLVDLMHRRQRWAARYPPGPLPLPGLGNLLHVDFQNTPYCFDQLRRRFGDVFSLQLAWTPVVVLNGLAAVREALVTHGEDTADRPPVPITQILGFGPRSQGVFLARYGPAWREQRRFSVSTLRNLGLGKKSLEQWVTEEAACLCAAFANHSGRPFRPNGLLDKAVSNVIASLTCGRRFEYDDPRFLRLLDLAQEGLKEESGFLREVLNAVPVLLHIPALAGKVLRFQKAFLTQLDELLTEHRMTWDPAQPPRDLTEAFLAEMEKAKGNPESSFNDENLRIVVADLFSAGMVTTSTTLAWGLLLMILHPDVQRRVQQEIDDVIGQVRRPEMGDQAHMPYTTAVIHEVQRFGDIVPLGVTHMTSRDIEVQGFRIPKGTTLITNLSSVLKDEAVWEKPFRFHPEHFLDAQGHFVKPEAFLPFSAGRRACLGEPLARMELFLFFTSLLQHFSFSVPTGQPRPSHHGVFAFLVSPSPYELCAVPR
3',5'-cyclic-AMP phosphodiesterase 4B (Homo sapiens), sequence (Q07343 whole entry, looked up): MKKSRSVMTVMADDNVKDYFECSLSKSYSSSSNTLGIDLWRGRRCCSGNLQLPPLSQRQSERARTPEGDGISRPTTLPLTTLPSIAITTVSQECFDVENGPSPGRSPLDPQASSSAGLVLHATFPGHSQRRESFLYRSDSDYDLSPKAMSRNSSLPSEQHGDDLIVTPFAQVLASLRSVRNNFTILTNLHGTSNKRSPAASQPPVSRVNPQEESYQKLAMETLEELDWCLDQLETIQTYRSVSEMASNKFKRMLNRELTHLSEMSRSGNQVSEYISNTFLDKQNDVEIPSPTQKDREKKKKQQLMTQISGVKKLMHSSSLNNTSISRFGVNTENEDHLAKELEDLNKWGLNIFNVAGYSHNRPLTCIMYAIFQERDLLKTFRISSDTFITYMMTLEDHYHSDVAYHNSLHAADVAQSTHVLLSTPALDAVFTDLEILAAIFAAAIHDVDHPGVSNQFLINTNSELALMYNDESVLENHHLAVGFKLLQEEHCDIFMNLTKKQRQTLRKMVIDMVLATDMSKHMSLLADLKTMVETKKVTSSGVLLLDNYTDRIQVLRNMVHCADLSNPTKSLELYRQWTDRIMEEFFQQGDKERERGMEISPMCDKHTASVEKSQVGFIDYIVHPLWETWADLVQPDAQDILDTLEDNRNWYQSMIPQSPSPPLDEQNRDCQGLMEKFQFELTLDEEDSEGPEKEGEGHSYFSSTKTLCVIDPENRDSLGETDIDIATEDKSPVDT
Lysosomal acid glucosylceramidase (Homo sapiens), sequence (P04062 whole entry, looked up): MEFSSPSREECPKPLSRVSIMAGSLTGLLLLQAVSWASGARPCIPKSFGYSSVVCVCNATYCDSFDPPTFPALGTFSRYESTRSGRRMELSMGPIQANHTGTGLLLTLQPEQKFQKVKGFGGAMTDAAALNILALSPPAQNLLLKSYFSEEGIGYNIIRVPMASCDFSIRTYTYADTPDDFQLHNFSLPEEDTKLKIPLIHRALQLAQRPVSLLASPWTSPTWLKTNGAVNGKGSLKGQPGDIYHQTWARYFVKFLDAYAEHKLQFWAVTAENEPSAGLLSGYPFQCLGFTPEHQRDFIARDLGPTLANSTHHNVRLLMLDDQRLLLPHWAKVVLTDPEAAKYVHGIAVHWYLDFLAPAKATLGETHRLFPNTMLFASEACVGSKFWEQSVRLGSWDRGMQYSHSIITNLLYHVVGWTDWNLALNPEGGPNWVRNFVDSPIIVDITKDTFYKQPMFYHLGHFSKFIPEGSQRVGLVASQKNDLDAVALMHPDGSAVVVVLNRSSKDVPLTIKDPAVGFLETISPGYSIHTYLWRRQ
Glucocorticoid receptor (Homo sapiens), sequence (P04150 whole entry, looked up, the tested form may be a part): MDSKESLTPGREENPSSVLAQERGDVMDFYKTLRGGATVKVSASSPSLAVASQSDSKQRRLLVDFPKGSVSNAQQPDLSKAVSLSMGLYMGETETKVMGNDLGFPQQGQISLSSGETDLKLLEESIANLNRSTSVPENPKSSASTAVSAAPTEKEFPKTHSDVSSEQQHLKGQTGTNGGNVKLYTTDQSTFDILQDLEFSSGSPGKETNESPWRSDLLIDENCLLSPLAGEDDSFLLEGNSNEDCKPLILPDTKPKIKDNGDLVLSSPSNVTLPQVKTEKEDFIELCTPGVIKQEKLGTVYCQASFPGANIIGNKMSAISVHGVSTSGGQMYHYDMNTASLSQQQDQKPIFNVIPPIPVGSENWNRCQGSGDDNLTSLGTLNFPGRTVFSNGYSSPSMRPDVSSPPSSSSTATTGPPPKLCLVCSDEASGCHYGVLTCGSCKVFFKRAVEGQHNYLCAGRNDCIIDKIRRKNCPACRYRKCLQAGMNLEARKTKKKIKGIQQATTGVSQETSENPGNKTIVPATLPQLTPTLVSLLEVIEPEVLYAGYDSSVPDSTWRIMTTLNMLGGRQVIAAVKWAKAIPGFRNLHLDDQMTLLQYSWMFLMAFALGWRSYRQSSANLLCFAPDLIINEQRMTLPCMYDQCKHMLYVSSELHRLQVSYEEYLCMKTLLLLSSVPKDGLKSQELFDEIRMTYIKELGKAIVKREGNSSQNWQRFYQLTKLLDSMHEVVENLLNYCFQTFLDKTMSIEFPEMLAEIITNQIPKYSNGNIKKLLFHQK
Ubiquitin carboxyl-terminal hydrolase 1 (Homo sapiens), sequence (O94782 whole entry, looked up): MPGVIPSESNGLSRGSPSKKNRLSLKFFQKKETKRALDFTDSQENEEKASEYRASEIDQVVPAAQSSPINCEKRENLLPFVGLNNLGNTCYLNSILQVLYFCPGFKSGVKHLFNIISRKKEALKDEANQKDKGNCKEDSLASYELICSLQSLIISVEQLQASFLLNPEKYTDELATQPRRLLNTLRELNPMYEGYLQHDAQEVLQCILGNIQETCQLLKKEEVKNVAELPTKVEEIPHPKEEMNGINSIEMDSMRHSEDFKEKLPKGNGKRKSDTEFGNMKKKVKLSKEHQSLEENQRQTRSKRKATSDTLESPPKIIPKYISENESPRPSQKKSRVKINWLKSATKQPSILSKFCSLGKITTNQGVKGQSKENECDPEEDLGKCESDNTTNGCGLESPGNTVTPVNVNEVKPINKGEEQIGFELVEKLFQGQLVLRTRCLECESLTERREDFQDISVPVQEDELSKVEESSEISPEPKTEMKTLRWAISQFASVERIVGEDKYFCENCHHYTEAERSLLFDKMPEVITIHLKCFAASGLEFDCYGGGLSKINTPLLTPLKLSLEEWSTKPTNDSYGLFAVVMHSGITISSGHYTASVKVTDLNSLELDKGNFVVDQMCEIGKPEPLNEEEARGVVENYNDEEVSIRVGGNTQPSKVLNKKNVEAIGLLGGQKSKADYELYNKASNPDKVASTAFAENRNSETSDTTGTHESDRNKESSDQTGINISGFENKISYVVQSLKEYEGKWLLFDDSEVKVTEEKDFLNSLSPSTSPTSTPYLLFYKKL

| SMILES | Potency [1] | activity change, negative = inhibition [2] | Potency [3] | activity change, negative = inhibition [4] | activity, negative = inhibition [5] | Potency [6] | Potency [7] | Potency [8] | Potency [9] | activity change, negative = inhibition [10] | max response [10, 17] [%] | max response [10, 18] [%] | Potency [11] | Potency [12] | Potency [13] | Potency [14] | outcome [15] | Potency [16] |
| --- | --- | --- | --- | --- | --- | --- | --- | --- | --- | --- | --- | --- | --- | --- | --- | --- | --- | --- |
| COc1ccc(C(=O)N2CCC3(CCCN(C(=O)Nc4cccc(C#N)c4)C3)CC2)cc1 | > 11.4 µM (inactive) | -23.2% (inactive) | 15.8 µM (active) | -8.43% (inactive) | 8.74% (inactive) | > 46 µM (inactive) | inactive | 6.31 µM (active) | inactive | 3.86% (inactive) | 0.951 | 7.45 | – | – | – | – | – | – |
| O=C(c1ccncc1)N1CCC2(CC1)CCN(c1ccccn1)CC2 | > 11.4 µM (inactive) | 8.14% (inactive) | 12.6 µM (active) | – | -1.09% (inactive) | > 46 µM (inactive) | inactive | – | – | 6.99% (inactive) | 10.7 | 20.3 | inactive | – | – | – | – | – |
| COc1ccccc1CN1CC[C@@]2(CCCN(S(=O)(=O)c3ccccc3)C2)C1 | > 11.4 µM (inactive) | 7.37% (inactive) | 25.1 µM (active) | – | 8.35% (inactive) | > 46 µM (inactive) | inactive | – | inactive | 6.22% (inactive) | 0.611 | 10.2 | inactive | – | – | – | – | – |
| N#Cc1ccc(CN2CCC3(CC2)CCN(S(=O)(=O)c2ccccc2)CC3)cc1 | > 11.4 µM (inactive) | -18.1% (inactive) | inactive | – | 1.33% (inactive) | > 46 µM (inactive) | inactive | – | inactive | -0.545% (inactive) | 11.7 | 10.8 | inactive | – | – | – | – | – |
| CC(C)CN1CCC2(CC1)CCN(C(=O)c1cnccn1)CC2 | > 11.4 µM (inactive) | -3.54% (inactive) | inactive | – | 3.68% (inactive) | > 46 µM (inactive) | inactive | – | – | -2.81% (inactive) | -8.95 | -8.33 | – | – | – | – | – | – |
| COc1ccc(NC(=O)N2CC[C@@]3(CCCN(C(=O)c4cc(C(F)(F)F)cc(C(F)(F)F)c4)C3)C2)cc1 | > 11.4 µM (inactive) | -20.8% (inactive) | inactive | 12.7% (inactive) | – | > 46 µM (inactive) | inactive | – | inactive | 6.21% (inactive) | 0.894 | 10.8 | inactive | – | – | – | – | – |
| CC(C)CN1CC[C@@]2(CCCN(C(=O)c3cc(C(F)(F)F)cc(C(F)(F)F)c3)C2)C1 | > 11.4 µM (inactive) | -5.91% (inactive) | 25.1 µM (active) | – | 11.2% (inactive) | > 46 µM (inactive) | inactive | – | inactive | 1.55% (inactive) | 13.4 | 17.5 | inactive | – | – | – | – | – |
| O=C(c1cccc(F)c1)N1CCC2(CC1)CCN(C(c1ccccc1)c1ccccc1)CC2 | > 11.4 µM (inactive) | 2.86% (inactive) | 10 µM (active) | – | -6.67% (inactive) | > 46 µM (inactive) | inactive | inactive | 5.01 µM (active) | 4.65% (inactive) | 12.8 | 19.8 | inactive | 3.16 µM (active) | – | – | – | – |
| COc1ccccc1CN1CC[C@@]2(CCCN(C(=O)c3cc(C(F)(F)F)cc(C(F)(F)F)c3)C2)C1 | > 11.4 µM (inactive) | -0.111% (inactive) | 15.8 µM (active) | – | 4.98% (inactive) | > 46 µM (inactive) | inactive | – | – | 2.5% (inactive) | 2.09 | 7.48 | inactive | – | – | – | – | – |
| CN(C)Cc1ccccc1-c1ccc2ncnc(N(C)Cc3ccco3)c2c1 | > 11.4 µM (inactive) | 3.42% (inactive) | 2 µM (active) | – | -16.1% (inactive) | > 46 µM (inactive) | inactive | – | inactive | 3.94% (inactive) | 7.91 | 12.6 | – | 2 µM (active) | > 46 µM (inactive) | inactive | inactive | inactive |
| c1ccc(C(c2ccccc2)N2CC3(CCNCC3)C2)cc1 | > 11.4 µM (inactive) | 14% (inactive) | 15.8 µM (active) | – | – | > 46 µM (inactive) | inactive | inactive | – | 0.527% (inactive) | -0.423 | 0.5 | inactive | 2.51 µM (active) | – | – | – | – |
